Reference: PubChem BioAssay (NCATS)
Where “and” joins values, the source holds several entries; their conditions need not be identical. Equal entries are not always repeated. Results filed as inconclusive are left out. Calls of active or inactive are those of the source. Unless noted, calls follow the shape of the dose curve; as a rule, active = well fitted curve in the direction sought with a large enough effect; inconclusive = small, poorly fitted or top-dose-only effect, or another doubt; inactive = no such curve, though single readings can be large; an effect the other way counts as inactive or inconclusive.

How the values were obtained:
[1] = target: Lysosomal acid glucosylceramidase (Homo sapiens) (UniProt P04062); experiment: Glucocerebrosidase-p2 (AID 348; in the data active = potency below about 10 µM; also: potency is read from the fitted curve at half-maximal effect); conditions: purified GBA, blue fluorogenic substrate, 40 min
How it was run: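 Compounds titrated from 0.6 nM upwards against 0.2 nM enzyme in pH 5.9 citric acid/KH2PO4, taurocholate, tween-20; blue fluorogenic substrate 80 uM, 40 min room temperature, stopped and read Ex 365/Em 440 for AC50.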

[2] = AP1 Signaling Pathway (AID 357; active = well fitted curve in either direction with a large enough effect, not every such curve was filed as active;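 also: ME-180 reporter cells stimulated with EGF at its EC50 level; % is scaled to controls: 0 for no effect and ±100 for the full control effect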)
How it was run: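 A ratiometric CCF4 readout (405 nm excitation; 460 and 530 nm emission) quantified AP-1-driven beta-lactamase in ME-180 cells after 5 h with compound and EC50 EGF; AC50 values were derived for activators and inhibitors.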

[3] = target: Cytochrome P450 1A2 (Homo sapiens) (UniProt P05177); experiment: p450-cyp1a2 (AID 410; calls by dose curve; also: potency is read from the fitted curve at half-maximal effect;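 as to activity change, negative = inhibition: -100% = full effect of reference inhibitor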)
How it was run: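 Luminescent readout of luciferin formed from Luciferin-ME by human CYP1A2; data normalized against complete inhibition by 57 uM furafylline. Enzyme 20nM, substrate 100uM at Km, 100mM KPO4 buffer, 60 min reaction at room temperature.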

[4] = NFAT Signaling Pathway (AID 444; active = well fitted curve in either direction with a large enough effect, not every such curve was filed as active;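 also: carbachol stimulus at about its EC50 of 1 µM final; % is scaled to controls: 0 for no effect and ±100 for the full control effect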); conditions: Jurkat NFAT-bla M1, carbachol, beta-lactamase ratio, 5 h
How it was run: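 Jurkat cells with NFAT-driven β-lactamase reporter and co-expressed M1 receptor, stimulated with carbachol (final 1 uM, ~EC50), compound titration, 5 h at 37 °C. CCF4 loaded 1 h at RT; 460/530 nm ratio gave %activity and AC50.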

[5] = Stat Signaling Pathway (AID 446; active = well fitted curve in either direction with a large enough effect, not every such curve was filed as active;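 also: ME-180 cervical cancer cells given 40 pM IL-6 alongside compound; SIE-controlled beta-lactamase reporter measured as 460/530 nm FRET emission ratio; % is scaled to controls: 0 for no effect and ±100 for the full control effect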)
How it was run: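 Reporter line: ME-180 cervical carcinoma, SIE-beta-lactamase. Treatment: compound with 40 pM IL-6, 5 hrs, 37 C, in low-serum OPTI-MEM with 10 mM HEPES pH 7.3. Detection: 460/530 nm fluorescence.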

[6] = target: Glucocorticoid receptor (Homo sapiens) (UniProt P04150); experiment: GR-EFC Redistribution (AID 451; calls by dose curve; also: potency is read from the fitted curve at half-maximal effect); conditions: CHO-K1 GR-EFC translocation, beta-gal luminescence, 2 h
How it was run: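 CHO-K1 cells expressing nuclear EA and GR-ED fragments of b-gal; compounds titrated up to 46 uM final, 2 h at 37 C. GR nuclear translocation read as complemented b-gal luminescence after 1 h RT detection.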

[7] = target: Mitogen-activated protein kinase 10 (Mus musculus) (UniProt Q61831); experiment: JNK3 AlphaScreen Assay (AID 530; active = well fitted curve in either direction with a large enough effect, not every such curve was filed as active;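 also: kinase came from lysate of stimulated human HepG2 cells; signal reports phosphorylation of biotinylated GST-cJun 1-79 at Ser73 with 10 µM ATP; % is scaled to controls: 0 for no effect and ±100 for the full control effect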)
How it was run: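 Pre-activated (IL-1β/TNFα) JNK3 in HepG2 lysates phosphorylates biotin-GST-cJun(1-79), 10 uM ATP; anti-phospho-cJun(Ser73) AlphaScreen read at room temperature, pH 7.6 Tris buffer. Compounds pre-incubated 15 min as titrations.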

[8] = target: 3',5'-cyclic-AMP phosphodiesterase 4B (Homo sapiens) (UniProt Q07343); experiment: qHTS Assay for Inhibitors of PDE-IV (AID 607; active = well fitted activation curve with a large enough effect in the main read-out, with a control signal flat, not every such curve was filed as active; also: % of control where 0% means no effect)
How it was run: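 Cell-based read-out of cAMP via a modified cyclic nucleotide-gated channel and membrane potential dye (535/590 nm) in HEK293 cells expressing PDE4 endogenously. Compounds tested up to 22.9 uM final; 100 uM RO 20-1724 reference.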

[9] = qHTS Assay for Lipid Storage Modulators (AID 1519; calls by dose curve); conditions: Drosophila S3 cells, BODIPY lipid droplet/cell ratio, laser cytometry, cells loaded with oleic acid
How it was run: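 Cells seeded at 5,000 per well were treated with compounds over a concentration series and loaded with oleic acid (400 uM, as added). Lipid droplet fluorescence (488 nm excitation, 500-530 nm channel) was read by laser-scanning cytometry and normalized to 20 uM Triacsin C.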

[10] = Primary qHTS for small molecule stabilizers of the endoplasmic reticulum resident proteome: Secreted ER Calcium Modulated Protein (SERCaMP) assay (AID 1508630); also: % is scaled to controls: 0 for no effect and ±100 for the full control effect
How it was run: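 GLuc-SERCaMP-expressing SH-SY5Y cells, pretreated 16 h with compound, are challenged with thapsigargin to empty ER calcium stores; after 4 h, coelenterazine is added directly to the medium and luminescence is imaged.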

[11] = target: Glucocorticoid receptor (Homo sapiens) (UniProt P04150); experiment: GR-GFP Redistribution (AID 450;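 active = compounds whose dose series gives a full or clear partial fitted curve of increased nuclear translocation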; also: potency is read from the fitted curve at half-maximal effect); conditions: U2OS GR-GFP nuclear translocation, laser cytometry, 2 h
[12] = target: Cytochrome P450 3A4 (Homo sapiens) (UniProt P08684); experiment: qHTS Assay for Inhibitors and Substrates of Cytochrome P450 3A4 (AID 884); also: nearly all actives have a fitted effect of over 50% in size; also: potency is read from the fitted curve at half-maximal effect
How it was run: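 20 nM human CYP3A4 with 25 uM Luciferin-PPXE (at KM) in 200 mM KPO4, preincubated 10 min with compound; NADPH regeneration started a 60 min RT reaction. Luciferin detected by luminescence, normalized to 57 uM ketoconazole as full inhibition.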

[13] = target: Cytochrome P450 3A4 (Homo sapiens) (UniProt P08684); experiment: qHTS Assay for Activators of Cytochrome P450 3A4 (AID 885); also: nearly all actives have a fitted effect of over 65% in size
How it was run: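 Signal was normalized against complete inhibition by 57 uM ketoconazole. The reaction used 20nM CYP3A4 with 25uM Luciferin-PPXE, 10-min compound preincubation and a 60-min NADPH-supported step at RT.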

[14] = target: Cytochrome P450 2C19 (Homo sapiens) (UniProt P33261); experiment: qHTS Assay for Inhibitors and Substrates of Cytochrome P450 2C19 (AID 899); also: nearly all actives have a fitted effect of over 60% in size; also: potency is read from the fitted curve at half-maximal effect
How it was run: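 5 nM human CYP2C19 with 10uM Luciferin-H EGE (at KM) in 50mM KPO4, compound preincubated 10 min at 37C, then NADPH regeneration for 60 min at 37C. Luciferin read by luminescence after detection reagent; normalized to 57uM ketoconazole as full inhibition.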

[15] = Confirmation and Secondary Assay for Modulators of Hemoglobin Beta Chain Splicing at IVS2 654 locus (AID 910);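 also: HeLa cells stably carrying EGFP split by mutant beta-globin IVS2-654 intron; % of control where 0% means no effect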
How it was run: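 HeLa cells stably expressing EGFP interrupted by β-globin IVS2-654 intron, seeded overnight in Opti-MEM/2% FCS, then treated 2 days at 37 °C. Restored splicing read as total peak GFP intensity per well by laser scanning cytometry (488 nm excitation, 500–520 nm emission); 500 nM antisense PNA as control.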

[16] = Confirmation and Secondary Assay for Modulators of Hemoglobin Beta Chain Splicing at IVS2 705 locus (AID 930);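 also: HeLa cells stably expressing the EGFP-705 splicing reporter; GFP fluorescence per well restored by corrected splicing of the IVS2-705 intron in EGFP; % of control where 0% means no effect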
How it was run: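 Splice-correction reporter: EGFP cDNA split by beta-globin intron 2 bearing the 705 mutation, stably in HeLa. Compound incubation 2 days, 37C; fluorescent objects 5-250 µm summed per well.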

[17] = system: HIV-1 nucleocapsid protein NCp7 (binding to TG oligonucleotide); experiment: HIV Nucleocapsid (AID 346; call rule not given here;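 also: potency is read from the fitted curve at half-maximal effect; potency is for inhibitors that block NC binding and lower polarization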); conditions: HIV-1 NC / fluorescein-TGTGTGTG probe, fluorescence polarization
How it was run: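 Fluorescence polarization readout: labelled TG4xF oligo (10 nM) with 100 nM nucleocapsid protein, high-salt (250mM NaCl) Hepes pH 7.5 buffer containing zinc and fresh reducing agents. Compounds added by pin tool; incubation 1 hr, room temperature.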

[18] = target: Cytochrome P450 2C9 (Homo sapiens) (UniProt P11712); experiment: qHTS Assay for Inhibitors and Substrates of Cytochrome P450 2C9 (AID 883); also: nearly all actives have a fitted effect of over 60% in size; also: potency is read from the fitted curve at half-maximal effect
How it was run: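 Human CYP2C9 (10nM) with Luciferin-H at 100uM (its KM) in 25mM KPO4; compound preincubated 10 min at 37C, then NADPH regeneration for 60 min at 37C. Luciferin read by luminescence after detection reagent; normalized to 57uM sulphaphenazole as full inhibition.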

[19] = target: Ubiquitin carboxyl-terminal hydrolase 1 (Homo sapiens) (UniProt O94782); experiment: Inhibitors of USP1/UAF1: Pilot qHTS (AID 504865); also: nearly all actives have a fitted effect of over 35% in size; also: potency is read from the fitted curve at half-maximal effect
How it was run: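 1nM USP1/UAF1 + cpd, 15 min RT; start w/ Ub-Rho 150nM final; kinetic FL 480/540 nm, 6 reads q60 s. Buffer 50mM HEPES pH 7.8, 0.5mM EDTA, 1mM TCEP, 0.01% Tween-20, 0.1 mg/ml BSA.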

[20] = measured here: cell count channel max response
[21] = measured here: lipid channel max response

Sequence of Cytochrome P450 3A4 (Homo sapiens) (P08684 whole entry, looked up): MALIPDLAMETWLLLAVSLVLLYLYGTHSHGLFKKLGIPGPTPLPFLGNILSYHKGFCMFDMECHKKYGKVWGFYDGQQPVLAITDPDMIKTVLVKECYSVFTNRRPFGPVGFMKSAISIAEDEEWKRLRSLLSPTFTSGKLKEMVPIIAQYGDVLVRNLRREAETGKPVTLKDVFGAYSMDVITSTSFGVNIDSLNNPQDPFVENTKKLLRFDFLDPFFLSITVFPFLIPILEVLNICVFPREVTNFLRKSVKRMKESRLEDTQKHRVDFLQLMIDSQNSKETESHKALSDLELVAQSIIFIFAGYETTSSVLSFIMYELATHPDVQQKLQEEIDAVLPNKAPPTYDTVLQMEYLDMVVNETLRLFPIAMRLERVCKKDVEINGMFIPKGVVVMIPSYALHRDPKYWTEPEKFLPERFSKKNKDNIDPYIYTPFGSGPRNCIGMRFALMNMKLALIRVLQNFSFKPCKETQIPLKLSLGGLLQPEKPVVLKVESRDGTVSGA
Sequence of Lysosomal acid glucosylceramidase (Homo sapiens) (P04062 whole entry, looked up): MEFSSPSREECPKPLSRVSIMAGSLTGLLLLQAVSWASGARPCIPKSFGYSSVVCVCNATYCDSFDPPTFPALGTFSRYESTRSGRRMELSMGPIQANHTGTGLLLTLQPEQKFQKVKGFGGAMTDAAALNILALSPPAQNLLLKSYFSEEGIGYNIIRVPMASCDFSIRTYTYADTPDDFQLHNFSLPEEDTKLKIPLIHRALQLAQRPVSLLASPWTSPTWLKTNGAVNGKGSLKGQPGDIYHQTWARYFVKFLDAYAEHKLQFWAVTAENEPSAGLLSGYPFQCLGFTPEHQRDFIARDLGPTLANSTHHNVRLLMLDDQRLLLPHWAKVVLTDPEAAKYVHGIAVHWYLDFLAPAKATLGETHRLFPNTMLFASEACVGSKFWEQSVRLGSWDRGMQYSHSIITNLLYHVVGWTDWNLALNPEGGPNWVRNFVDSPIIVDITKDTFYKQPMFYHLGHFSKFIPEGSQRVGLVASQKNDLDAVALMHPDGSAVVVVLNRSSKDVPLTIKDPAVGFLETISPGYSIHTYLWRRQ
Sequence of Glucocorticoid receptor (Homo sapiens) (P04150 whole entry, looked up, the tested form may be a part): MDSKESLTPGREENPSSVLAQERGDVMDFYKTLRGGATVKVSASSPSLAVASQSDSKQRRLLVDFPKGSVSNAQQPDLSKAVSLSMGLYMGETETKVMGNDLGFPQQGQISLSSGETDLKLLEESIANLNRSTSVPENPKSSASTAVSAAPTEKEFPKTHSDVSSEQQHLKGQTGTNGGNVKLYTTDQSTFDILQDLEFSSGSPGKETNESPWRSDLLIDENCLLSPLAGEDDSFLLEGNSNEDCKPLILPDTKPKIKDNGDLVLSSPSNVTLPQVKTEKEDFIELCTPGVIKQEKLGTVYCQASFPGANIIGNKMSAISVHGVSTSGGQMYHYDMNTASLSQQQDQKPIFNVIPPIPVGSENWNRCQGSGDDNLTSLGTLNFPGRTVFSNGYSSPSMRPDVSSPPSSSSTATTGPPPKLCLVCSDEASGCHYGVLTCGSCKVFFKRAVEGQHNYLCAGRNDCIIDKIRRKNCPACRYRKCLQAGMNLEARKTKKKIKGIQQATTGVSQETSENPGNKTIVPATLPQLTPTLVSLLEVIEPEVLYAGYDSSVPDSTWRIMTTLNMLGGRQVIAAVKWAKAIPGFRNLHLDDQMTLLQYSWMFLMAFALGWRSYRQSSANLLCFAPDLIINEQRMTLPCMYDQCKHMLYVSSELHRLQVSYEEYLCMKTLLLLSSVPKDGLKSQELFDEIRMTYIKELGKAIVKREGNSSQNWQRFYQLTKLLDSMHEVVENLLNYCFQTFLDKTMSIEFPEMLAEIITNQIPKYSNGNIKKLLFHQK
Sequence of Cytochrome P450 1A2 (Homo sapiens) (P05177 whole entry, looked up): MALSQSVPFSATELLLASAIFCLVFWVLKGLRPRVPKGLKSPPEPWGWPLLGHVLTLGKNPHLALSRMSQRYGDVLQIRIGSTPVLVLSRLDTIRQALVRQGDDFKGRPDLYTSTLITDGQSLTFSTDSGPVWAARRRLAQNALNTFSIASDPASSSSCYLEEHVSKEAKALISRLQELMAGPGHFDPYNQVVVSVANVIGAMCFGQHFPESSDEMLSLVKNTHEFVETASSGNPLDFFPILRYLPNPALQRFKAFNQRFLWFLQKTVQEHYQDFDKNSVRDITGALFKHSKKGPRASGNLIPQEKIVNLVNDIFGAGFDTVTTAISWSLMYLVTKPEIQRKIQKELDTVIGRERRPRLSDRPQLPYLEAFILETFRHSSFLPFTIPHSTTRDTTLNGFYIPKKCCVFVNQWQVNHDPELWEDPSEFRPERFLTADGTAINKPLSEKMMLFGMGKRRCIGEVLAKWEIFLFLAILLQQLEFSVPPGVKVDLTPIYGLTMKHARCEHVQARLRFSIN
Sequence of 3',5'-cyclic-AMP phosphodiesterase 4B (Homo sapiens) (Q07343 whole entry, looked up): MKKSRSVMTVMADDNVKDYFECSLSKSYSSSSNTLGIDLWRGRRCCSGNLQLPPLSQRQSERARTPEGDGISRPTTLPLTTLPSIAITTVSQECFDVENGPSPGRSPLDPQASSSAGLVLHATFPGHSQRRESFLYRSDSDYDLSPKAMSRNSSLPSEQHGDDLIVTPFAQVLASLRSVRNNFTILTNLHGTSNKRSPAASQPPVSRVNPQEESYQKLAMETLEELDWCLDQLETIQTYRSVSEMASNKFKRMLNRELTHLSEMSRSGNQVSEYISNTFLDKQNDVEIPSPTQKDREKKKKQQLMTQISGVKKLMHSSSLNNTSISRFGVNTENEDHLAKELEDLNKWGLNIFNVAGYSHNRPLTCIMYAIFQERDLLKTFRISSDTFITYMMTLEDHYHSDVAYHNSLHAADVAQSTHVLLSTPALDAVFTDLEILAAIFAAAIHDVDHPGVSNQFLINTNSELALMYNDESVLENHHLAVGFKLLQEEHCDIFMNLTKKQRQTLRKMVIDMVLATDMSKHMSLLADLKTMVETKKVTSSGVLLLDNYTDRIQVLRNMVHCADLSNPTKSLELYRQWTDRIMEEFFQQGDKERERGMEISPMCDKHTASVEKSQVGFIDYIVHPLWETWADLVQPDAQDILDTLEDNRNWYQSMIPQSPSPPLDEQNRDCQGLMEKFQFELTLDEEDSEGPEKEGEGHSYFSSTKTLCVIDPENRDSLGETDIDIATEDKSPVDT
Sequence of Cytochrome P450 2C19 (Homo sapiens) (P33261 whole entry, looked up): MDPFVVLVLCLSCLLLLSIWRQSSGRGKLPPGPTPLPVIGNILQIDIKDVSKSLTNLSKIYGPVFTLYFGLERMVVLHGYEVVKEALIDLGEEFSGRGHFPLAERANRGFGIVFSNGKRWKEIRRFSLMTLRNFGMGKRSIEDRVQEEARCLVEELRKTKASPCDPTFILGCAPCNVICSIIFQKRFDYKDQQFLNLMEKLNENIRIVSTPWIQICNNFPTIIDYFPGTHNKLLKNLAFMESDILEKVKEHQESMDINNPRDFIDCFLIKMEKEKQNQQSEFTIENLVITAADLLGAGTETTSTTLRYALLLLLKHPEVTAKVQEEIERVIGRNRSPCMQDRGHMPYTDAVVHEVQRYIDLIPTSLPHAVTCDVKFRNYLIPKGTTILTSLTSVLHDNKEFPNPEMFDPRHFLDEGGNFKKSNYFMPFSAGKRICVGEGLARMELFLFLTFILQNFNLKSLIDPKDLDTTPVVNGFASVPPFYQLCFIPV
Sequence of Cytochrome P450 2C9 (Homo sapiens) (P11712 whole entry, looked up): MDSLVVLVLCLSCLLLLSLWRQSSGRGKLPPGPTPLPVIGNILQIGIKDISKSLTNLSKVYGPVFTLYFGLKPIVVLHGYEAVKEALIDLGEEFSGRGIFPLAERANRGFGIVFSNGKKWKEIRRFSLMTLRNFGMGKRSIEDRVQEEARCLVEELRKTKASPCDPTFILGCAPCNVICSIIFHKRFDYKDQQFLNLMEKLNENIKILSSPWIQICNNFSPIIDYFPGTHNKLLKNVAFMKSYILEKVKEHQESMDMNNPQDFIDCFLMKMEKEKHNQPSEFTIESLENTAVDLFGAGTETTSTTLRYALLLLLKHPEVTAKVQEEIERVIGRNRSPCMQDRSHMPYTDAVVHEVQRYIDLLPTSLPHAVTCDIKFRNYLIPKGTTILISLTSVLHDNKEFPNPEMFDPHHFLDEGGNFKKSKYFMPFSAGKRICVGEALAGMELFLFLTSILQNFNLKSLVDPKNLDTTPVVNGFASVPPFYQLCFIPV
Sequence of Ubiquitin carboxyl-terminal hydrolase 1 (Homo sapiens) (O94782 whole entry, looked up): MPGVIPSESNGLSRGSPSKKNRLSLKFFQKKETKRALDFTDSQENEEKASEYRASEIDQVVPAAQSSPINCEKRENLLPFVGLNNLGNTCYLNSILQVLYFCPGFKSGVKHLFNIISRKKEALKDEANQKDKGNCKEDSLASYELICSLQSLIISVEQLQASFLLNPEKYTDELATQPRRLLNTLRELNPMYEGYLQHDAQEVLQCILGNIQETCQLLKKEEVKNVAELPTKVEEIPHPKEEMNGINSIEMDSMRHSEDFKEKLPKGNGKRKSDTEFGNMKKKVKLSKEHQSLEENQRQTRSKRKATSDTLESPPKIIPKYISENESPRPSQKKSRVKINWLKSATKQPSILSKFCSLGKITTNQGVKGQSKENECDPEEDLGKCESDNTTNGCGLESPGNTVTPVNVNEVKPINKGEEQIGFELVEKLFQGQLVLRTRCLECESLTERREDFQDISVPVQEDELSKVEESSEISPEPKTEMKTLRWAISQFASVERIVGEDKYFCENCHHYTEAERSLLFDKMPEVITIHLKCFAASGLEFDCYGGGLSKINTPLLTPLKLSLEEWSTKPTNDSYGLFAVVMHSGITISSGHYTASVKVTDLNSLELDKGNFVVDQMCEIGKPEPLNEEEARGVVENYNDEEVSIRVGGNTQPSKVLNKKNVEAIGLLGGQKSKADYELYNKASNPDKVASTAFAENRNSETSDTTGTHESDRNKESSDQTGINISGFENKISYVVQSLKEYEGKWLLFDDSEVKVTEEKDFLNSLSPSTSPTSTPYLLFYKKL

c1ccc(N2CC3(CCNCC3)C2)cc1
Potency [1]: > 11.4 µM (inactive)
outcome [2]: inactive
Potency [3]: inactive
activity change, negative = inhibition ([4]; at 7.69 µM (top of the series)): -5.86% (inactive)
outcome [5]: inactive
Potency [6]: > 46 µM (inactive)
outcome [7]: inactive
Potency [8]: inactive
activity change, negative = inhibition ([9]; at 57.5 µM (top of the series)): 3.32% (inactive)
max response [9, 20]: 11.6%
max response [9, 21]: 20.7%
outcome [10]: inactive

CCCN1CCc2cc(O)cc3c2C1Cc1ccc(O)c(O)c1-3 (configuration not stated)
outcome [10]: inactive

Cc1ccccc1-c1cncnc1NCCc1cnc[nH]1
Potency [1]: > 11.4 µM (inactive)
outcome [2]: inactive
Potency [3]: 5.01 µM (active)
activity change, negative = inhibition ([4]; at 7.69 µM (top of the series)): -8.8% (inactive)
outcome [5]: inactive
Potency [11]: > 46 µM (inactive)
Potency [6]: > 46 µM (inactive)
outcome [7]: inactive
Potency [8]: inactive
Potency [12]: 0.631 µM (active)
Potency [13]: inactive
Potency [14]: 0.0501 µM (active)
Potency [15]: inactive
Potency [16]: inactive
activity change, negative = inhibition ([9]; at 57.5 µM (top of the series)): 6.91% (inactive)
max response [9, 20]: 9.82%
max response [9, 21]: 17.7%
outcome [10]: inactive

O=C(Oc1ccccc1)N1CCC2(CC1)CN(Cc1ccncc1)C2
Potency [17]: > 20 µM (inactive)
Potency [1]: > 11.4 µM (inactive)
outcome [2]: inactive
Potency [3]: 10 µM (active)
outcome [5]: inactive
Potency [6]: > 46 µM (inactive)
outcome [7]: inactive
Potency [18]: 3.16 µM (active)
Potency [13]: inactive
outcome [10]: inactive

COc1ccc2cc1Oc1ccc(cc1)CC1c3cc(c(OC)cc3CCN1C)Oc1c(OC)c(OC)cc3c1C(C2)N(C)CC3 (configuration not stated)
activity change, negative = inhibition ([9]; at 57.5 µM (top of the series)): 6.58% (inactive)
max response [9, 20]: -1.03%
max response [9, 21]: 6.79%

CNCC[C@@H](Oc1ccc(C(F)(F)F)cc1)c1ccccc1
activity change, negative = inhibition ([9]; at 57.5 µM (top of the series)): 1.23% (inactive)
max response [9, 20]: -30.3%
max response [9, 21]: -28.9%

CC(CCC(=O)O)C1CCC2C3C(=O)CC4CC(=O)CC[C@@]4(C)C3CC(=O)[C@]12C (some centres not stated)
activity change, negative = inhibition ([9]; at 57.5 µM (top of the series)): 1.06% (inactive)
max response [9, 20]: 16%
max response [9, 21]: 21.9%

O=C1c2ccccc2-c2cccc3cccc1c23
Potency [13]: inactive
Potency [15]: inactive
Potency [16]: inactive
activity change, negative = inhibition ([9]; at 57.5 µM (top of the series)): 15.9% (inactive)
max response [9, 20]: 9.47%
max response [9, 21]: 28.5%
Potency [19]: inactive

CN1C[C@H](C(=O)N[C@]2(C)O[C@]3(O)[C@H]4CCCN4C(=O)[C@H](Cc4ccccc4)N3C2=O)C[C@H]2c3cccc4[nH]cc(c34)C[C@@H]21
activity change, negative = inhibition ([9]; at 25.7 µM (top of the series)): -4.57% (inactive)
max response [9, 20]: -15.1%
max response [9, 21]: -19.9%

CC1=NCCc2c1[nH]c1cc(O)ccc21
Potency [3]: 12.6 µM (active) and 25.1 µM (active)
activity change, negative = inhibition ([4]; at 17.2 µM (top of the series)): -14.7% (inactive)
outcome [5]: inactive
Potency [11]: > 20.6 µM (inactive) and > 46 µM (inactive)
Potency [6]: > 20.6 µM (inactive) and > 46 µM (inactive)
outcome [7]: inactive
Potency [8]: inactive
Potency [18]: inactive
Potency [12]: inactive
Potency [13]: inactive
Potency [14]: inactive
Potency [15]: inactive
Potency [16]: inactive
activity change, negative = inhibition ([9]; at 25.7 µM (top of the series)): 1.71% (inactive)
activity change, negative = inhibition ([9]; at 57.5 µM (top of the series)): 18.3% (inactive)
max response [9, 20]: 2% and 2.42%
max response [9, 21]: 2.85% and 18.5%

COc1cc2c(cc1-c1cc3cc4ccoc4cc3oc1=O)OCO2
Potency [12]: 0.398 µM (active)
Potency [15]: inactive
Potency [16]: inactive
activity change, negative = inhibition ([9]; at 57.5 µM (top of the series)): 16.5% (inactive)
max response [9, 20]: 6.63%
max response [9, 21]: 25.9%
Potency [19]: 50.1 µM (active)

C[C@@H](C(=O)O)c1ccc(-c2ccccc2)c(F)c1
activity change, negative = inhibition ([9]; at 25.7 µM (top of the series)): 2.45% (inactive)
max response [9, 20]: 2.3%
max response [9, 21]: 1.21%
